The values that follow come from PubChem BioAssay (Tox21).

“And” between values parts separate entries of the source, which are not always exact repeats. Identical values can stand only once. Records with an inconclusive call do not appear. Where a call stands in place of a potency, no number is given. A number with no mark means an inactive call. The source made the active and inactive calls. Calls come from the whole dose curve; as a rule, active = well fitted inhibition curve with a large enough effect in the repeat runs; inconclusive = weak or mixed curves; inactive = no such curve, though single readings can be large or run the other way.
Potency is the fitted concentration of half-maximal effect.

The assay can be described thus: qHTS assay to identify small molecule antagonists of the thyroid receptor (TR) signaling pathway (AID 743065). Note: nearly all actives have a fitted effect of over 55% in size. The conditions noted are these: GH3.TRE-Luc, T3-stimulated luciferase inhibition, 23.5 h; series mostly up to 70.3 µM. From the text: U.S. Tox21 Program National Center for Advancing Translational Sciences [NCATS] NIH Chemical Genomics Center [NCGC] U.S. Environmental Protection Agency [EPA] National Institutes of Environmental Health Sciences [NIEHS] National Toxicology Program [NTP] U.S. Food and Drug Administration [FDA] Tox21 Assay Overview: Thyroid receptor (TR), a nuclear hormone receptor, plays an important role in development, proliferation, differentiation, metabolism, brain function, and cardiovascular system. […] To profile the Tox21 10K compound library in TR signaling, a cell-based GH3-TRE-Luc assay (GH3.TRE-Luc cell line, developed by the laboratory of Dr. Albertinka J. Murk, Wageningen University) was used to measure the inhibition of TR. GH3 (rat pituitary tumor) cells stably expressing a TR activity sensor consisting of two TR response elements and a luciferase reporter gene.
Tox21 Assay Protocol Summary: GH3.TRE-Luc cells were dispensed at 1500 cells/4 uL/well into 1536-well white solid bottom plates using a Multidrop Combi dispenser (Thermo Fisher Scientific Inc., Waltham, MA). After the assay plates were incubated at 37 C for 4 hours, 23 nL of library compound or DMSO controls was transferred to the assay plates by a pintool station (Kalypsys, San Diego, CA), followed by addition of 1 ul of T3 (1 nM, final concentration in the wells) to stimulate TR transactivation. The assay plates were incubated at 37 C for 23.5 h, and then 1 uL of CellTiter-Fluor reagent (Promega, Madision, WI) of measuring cytotoxicity was added to each well using a Bioraptr Flying Reagent Dispenser (FRD) workstation (Beckman Coulter, Indianapolis, IN, USA). The plates were incubated at 37 C and 5% CO2 for additional 30 min, and fluorescence intensity was measured by a ViewLux plate reader (PerkinElmer, Shelton, CT). For measuring luciferase reporter gene activity, 4 uL of ONE-Glo Luciferase Assay reagent (Promega) was added to each well using a Bioraptr FRD (Beckman Coulter), followed by 30 min incubation at room temperature. The luminescence intensity of plates was recorded by a ViewLux plate reader (PerkinElmer, Shelton, CT).
In general terms: qHTS replaces the single test concentration by a dilution series.
For `CC(C)NCC(O)c1ccc(NS(C)(=O)=O)cc1` (stereo not given), the Potency result is “inactive”.

Regarding `Nc1ccc(S(=O)(=O)Nc2ccnn2-c2ccccc2)cc1`, the Potency entry is “inactive”.

Take `CN(C)CCCN1c2ccccc2CCc2ccc(Cl)cc21`: the Potency is 13.3 µM (active) and 17.2 µM (active).

For `NC(=O)c1cn(Cc2c(F)cccc2F)nn1`, the Potency result was “inactive”.

Turning to `O=C(O)CCCl`, the Potency entry is “inactive”.

Regarding `CC(C)(C)c1ccc(O)c(O)c1`, the Potency was 56.3 µM (active) and 24.3 µM (active).

For the molecule `O=C1CCCN1C1CCCCC1`, the Potency entry is “inactive”.

Consider `c1cnc(N2CCN(Cc3ccc4c(c3)OCO4)CC2)nc1`, for which the Potency result was “inactive”.

In the case of `CCCCCCOC(=O)CCCCC(=O)OCCCCCC`, the Potency result is “inactive”.

As to `O=C(CCCN1CCN(c2ccccn2)CC1)c1ccc(F)cc1`, the Potency entry is “inactive”.

Regarding `CCCc1cc(C(N)=S)ccn1`, the Potency result is “inactive”.

Take `CC/C=C\CC/C=C/CO`: the Potency entry is “inactive”.

For `CCN1CCC[C@H]1CNC(=O)c1c(O)c(Cl)cc(Cl)c1OC`, the Potency entry is “inactive”.

As for `ClC(Cl)(Br)Br`, the Potency entry was “inactive”.

As for `Cn1cc(S(C)=O)c(=O)c2ccc(F)cc21` (stereo not given), the Potency result was “inactive”.

For `CCc1ccc(O)c(OC)c1`, the Potency entry is “inactive”.

On to `COC(=O)c1cc(C(=O)OC)cc(S(=O)(=O)O)c1`, for which the Potency result is “inactive”.

As to `CCN1CCC[C@H]1CNC(=O)c1cc(S(N)(=O)=O)ccc1OC`, the Potency entry was “inactive”.

For the molecule `O=C(O)COc1nn(Cc2ccccc2)c2ccccc12`, the Potency entry is “inactive”.

Turning to `CC(=O)Nc1ccc(S(N)(=O)=O)cc1`, the Potency result is “inactive”.

Regarding `CCCCCCCCCCCCCC=O`, the activity, negative = inhibition was -3.68% [at 8.44 µM].

`CC(=O)OC/C=C(\C)CC/C=C(\C)CCC=C(C)C`: the Potency entry is “inactive”.

For the molecule `CCCCCOC(=O)CCCCC`, the Potency entry was “inactive”.

Turning to `O=C1OC(=O)C2CCCCC12` (stereo not given), the Potency result is “inactive”.

Regarding `N=C(N)c1ccc2cc(OC(=O)c3ccc(N=C(N)N)cc3)ccc2c1`, the Potency entry was “inactive”.

With `CC(C)(c1ccc(O)cc1)c1ccc(O)cc1`, the Potency was 61.1 µM (active).

On to `CCC(C)C1CCCCC1=O` (stereo not given), for which the Potency result is “inactive”.

As for `Cc1cc2c(cc1S(N)(=O)=O)S(=O)(=O)CCC2`, the Potency entry was “inactive”.

Take `CC(=O)Nc1c(I)cc(I)c(C(=O)O)c1I`: the Potency result was “inactive”.

Take `NCCc1cnc[nH]1`: the Potency result was “inactive”.

Turning to `C=C1CC[C@H]2C[C@@H]1C2(C)C`, the Potency entry was “inactive”.

Regarding `O=C(O)CNC(=O)c1ccc([N+](=O)[O-])cc1`, the Potency result was “inactive”.

Turning to `N[C@@H](C(=O)N[C@@H]1C(=O)N2C(C(=O)O)=C(Cl)CS[C@H]12)c1ccccc1`, the Potency entry was “inactive”.

As to `CCn1ccnc1CC1COc2ccccc2O1` (stereo not given), the Potency entry is “inactive”.

With `COc1ccccc1OCC(O)CN1CCN(CC(=O)Nc2c(C)cccc2C)CC1` (stereo not given), the Potency result was “inactive”.

Regarding `N=C(N)c1ccc(OCCCOc2ccc(C(=N)N)cc2)cc1`, the Potency entry was “inactive”.

Regarding `COc1cc(C(=O)N2CCCCCCC2)cc(OC)c1OC`, the Potency entry is “inactive”.

Take `CCOC(=O)C(=O)OCC`: the Potency result was “inactive”.

Regarding `C=C(C)CS(=O)(=O)O`, the Potency result was “inactive”.

Turning to `COc1ccc2c(c1)c(CC(=O)OCC(=O)O)c(C)n2C(=O)c1ccc(Cl)cc1`, the Potency result was “inactive”.
